# Measurements as given in PubChem BioAssay (Tox21).
# Inconclusive results are not listed. A number with no mark means an inactive call. Active and inactive are the calls of the source. Calls follow the shape of the dose curve; as a rule, active = well fitted cell-killing curve with a large enough effect in the repeat runs; inconclusive = weak or mixed curves, or effect the other way; inactive = flat fitted curve, though single readings scatter.
# Experiment: qHTS RealTime-Glo MT Cell Viability Assay in HEK293 cells - 0 hour (AID 1224880); also: top concentration of the series differs between compounds; nearly all actives have a fitted effect of over 45% in size
# Conditions: RealTime-Glo luminescence; series mostly up to 76.8 µM; activity change, negative = cytotoxicity: at the top concentration
# Excerpt: U.S. Tox21 Program National Center for Advancing Translational Sciences [NCATS] NIH Chemical Genomics Center [NCGC] U.S. Environmental Protection Agency [EPA] National Institutes of Environmental Health Sciences [NIEHS] National Toxicology Program [NTP] U.S. Food and Drug Administration [FDA] Tox21 Assay Overview: Measure of cell viability is critical in the cell-base assay. Analysis of cell viability is necessary for the characterization of cell responses to cytotoxic drugs and environmental stress. A RealTime-Glo MT Cell Viability Assay to monitor cell viability in real time of continues cell culture during 40 hours of compound treatment was used to screen Tox21 10K library compounds in Hek293 cells. The RealTime-Glo MT Cell Viability Assay is a nonlytic, homogeneous, bioluminescent method to measure cell viability in real time using a simple, plate-based method. The assay involves adding NanoLuc luciferase and a cell-permeant prosubstrate to cells in culture. Viable cells reduce the proprietary prosubstrate to generate a substrate for NanoLuc luciferase. This substrate diffuses from cells into the surrounding culture medium, where it is rapidly used by the NanoLuc Enzyme to produce a luminescent signal. The signal correlates with the number of viable cells, making the assay well suited for cytotoxicity studies.
# Tox21 Assay Protocol Summary: The mixture of Hek293 cell suspension and reagents were dispensed at 600cells/6 ul/well in 1536-well tissue culture treated black solid bottom plates using a Multidrop dispenser. After the assay plates were incubated at a 37 C/5% CO2 incubator for 5 hours, 23 nL of compounds dissolved in DMSO, positive and negative controls was transferred to the assay plate by a pintool work station. The plates were incubated at 37 C for 40 hours. The luminescence intensity were measured at 0h, 8h, 16h, 24h, 32h and 40h time points using ViewLux plate reader during compound treatment.
# % is scaled to controls: 0 for no effect and ±100 for the full control effect.
SMILES,"activity change, negative = cytotoxicity",Potency
CC(=O)Nc1ccc2c(c1)Cc1ccccc1-2,0.87%,–
CN(C)c1ccc(N=Nc2ccccc2)cc1,-10.4%,–
COS(=O)(=O)c1ccc(C)cc1,9.56%,–
CC(C)(COCC1CO1)COCC1CO1 (stereo not given),4.62%,–
COCC(=O)N(c1c(C)cccc1C)[C@H](C)C(=O)OC,0.826%,–
C[C@H]1O[C@@H](O[C@H]2[C@@H](O)C[C@H](O[C@H]3[C@@H](O)C[C@H](O[C@H]4CC[C@@]5(C)[C@H](CC[C@@H]6[C@@H]5CC[C@]5(C)[C@@H](C7=CC(=O)OC7)CC[C@]65O)C4)O[C@@H]3C)O[C@@H]2C)C[C@H](O)[C@@H]1O,–,inactive
CC(O)C#N (stereo not given),-7.6%,–
C[C@]12Cc3nonc3C[C@@H]1CC[C@@H]1[C@@H]2CC[C@@]2(C)[C@H]1CC[C@]2(C)O,16.1% [at 35.3 µM],–
CS(=O)(=O)c1ccc(C(=O)C2C(=O)CCCC2=O)c([N+](=O)[O-])c1,-1.05%,–
ClCCN1CCOCC1,-24.8%,–
COc1cc(C=O)cc2c1[C@H](COC(N)=O)[C@]1(OC(C)=O)ON2C[C@H]2[C@@H]1N2C(C)=O,7.01%,–
O=C(O)C1C2CCC(O2)C1C(=O)O (stereo not given),–,inactive
O=C1NCN(c2ccccc2)C12CCN(CC1COc3ccccc3O1)CC2 (stereo not given),-16.9% [at 35.3 µM],–
C1CCC2CCCCC2C1 (stereo not given),7.29%,–
c1ccc2cc3c(cc2c1)-c1cccc2cccc-3c12,2.15%,–
c1ccc(OCC2CO2)cc1 (stereo not given),1.47%,–
CCOC(=O)C1(c2ccccc2)CCN(CCC(C#N)(c2ccccc2)c2ccccc2)CC1,-2.84% [at 35.3 µM],–
CCOc1cc(C(C)(C)C)ccc1C1COC(c2c(F)cccc2F)=N1 (stereo not given),1.35% [at 35.3 µM],–
CN(CCCC(O)c1cccnc1)N=O (stereo not given),-1.52%,–
Cc1cc(Cl)ccc1O[C@H](C)C(=O)O,0.0678%,–

SMILES,"activity change, negative = cytotoxicity",Potency
CCOP(=O)(NC(C)C)Oc1ccc(SC)c(C)c1 (stereo not given),-0.717%,–
CC(C)CCCCCOC(=O)c1ccccc1C(=O)OCCCCCC(C)C,0.639%,–
SCc1ccco1,6.38%,–
ClC(Cl)=C(Cl)Cl,0.658%,–
Oc1cccc(-c2ccccc2)c1,7.2%,–
C[CH2][Hg][N]1C(=O)C2C(C1=O)C1(Cl)C(Cl)=C(Cl)C2(Cl)C1(Cl)Cl (stereo not given),-4.29% [at 15.8 µM],–
S=C=Nc1cccc2ccccc12,-18.1%,–
CC(=O)[O-].[Tl+],0.0645%,–
O=[N+]([O-])c1cc([N+](=O)[O-])c2ccccc2c1,1.96%,–
ClC1=C(Cl)[C@]2(Cl)[C@@H]3[C@@H](Cl)[C@H](Cl)C[C@@H]3[C@@]1(Cl)C2(Cl)Cl,-0.0467%,–
Cl/C=C\CCl,6.11%,–
Cc1ccc(C(=O)Cl)cc1,-0.365%,–
O=C(CCl)C(Cl)Cl,-3.23%,–
ClCc1ccc(Cl)cc1Cl,15.9%,–
CCS(=O)(=O)c1cccnc1S(=O)(=O)NC(=O)Nc1nc(OC)cc(OC)n1,5.68%,–
C=COCCCl,7.51%,–
CCN,17.6%,–
O=S(=O)(c1ccc(Cl)cc1)c1ccc(Cl)cc1,-5.53%,–
COP(=O)(OC)SCn1c(=O)oc2cc(Cl)cnc21,18.9%,–
S=C(SSC(=S)N1CCCCC1)N1CCCCC1,-4.53% [at 35.3 µM],–
